From PubChem BioAssay AID651774 (Broad Institute, 2012) come the findings set out here.

Each structure is given as a SMILES string. Entries with a potency or affinity are not part of this list. Values without a mark were called inactive. Calls of active or inactive are those of the source. No rule for the calls is given here.

This assay can be described thus: cytotoxicity in HeLa cells, dose response, cytotoxicity control, cell-based, 24 h, dry powder (AID 651774). To be noted: HeLa viability, CellTiter-Glo ATP luminescence; series mostly up to 35 µM; activity change, negative = cytotoxicity: at the top concentration. A general note: ATP-based viability assays read luminescence as a measure of living cells.
With `O=C(NCc1ccc(-c2ccccc2)cc1)C1CCCC1`, the compound was called inactive. As to `O=C(Cc1cccc(Cl)c1)NC1CCCC1`, the “activity change, negative = cytotoxicity” value was -1.26%. On to `O=C(Cc1ccncc1)NC1CCCC1`, for which the “activity change, negative = cytotoxicity” value was -5.41%. Still for that read-out and setting: under `CCN(Cc1ccc(N2CCCC2)cc1)c1nnnn1CC` stands -1.69%.
